# A selection: hits, their analogues and other compounds. The true share with any hit is near 1.8%.
# LANA-H2B inh = blocks KSHV LANA binding to histone H2A/H2B; hit rate 0.6% among 320,000; inhibition, % (test concentration not listed); cell-free LANA-H2A/H2B peptide, fluorescence polarization; AID 2629; in the data active means inhibition mostly above about 10%, no sharp cut-off; inactive means mostly below about 6.7%
# TLR4 MyD88 comp = TLR4-MyD88 interaction inhibition in cells; O00206+Q99836; HeLa CL3-4 TLR4/MyD88 BLA complementation, FRET ratio; inhibition, % at 8.4 µM; hit rate 0.18% among 200,000; in the data active means inhibition above about 25%
# NOD2 RIPK2 PPI = blocks binding of human NOD2 to RIPK2. O43353. inhibition, % at 4.98 µM. hit rate 0.38% among 360,000. CHO BLA complementation NOD2-RIPK2, CCF4 ratio; in the data active means inhibition above about 21%
# HTR2A ag = mouse HTR2A agonism via beta-arrestin recruitment; AID 624169; CHO-K1 mHTR2A beta-arrestin complementation, luminescence; percent of 30 µM serotonin response; activation, % at 7.6 µM; P35363; hit rate 0.66% among 360,000;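 active means activation above a run cutoff, the mean activation of all tested compounds plus 3 SD, cut at about 14% in these data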
# Target sequence (P35363 whole entry, looked up): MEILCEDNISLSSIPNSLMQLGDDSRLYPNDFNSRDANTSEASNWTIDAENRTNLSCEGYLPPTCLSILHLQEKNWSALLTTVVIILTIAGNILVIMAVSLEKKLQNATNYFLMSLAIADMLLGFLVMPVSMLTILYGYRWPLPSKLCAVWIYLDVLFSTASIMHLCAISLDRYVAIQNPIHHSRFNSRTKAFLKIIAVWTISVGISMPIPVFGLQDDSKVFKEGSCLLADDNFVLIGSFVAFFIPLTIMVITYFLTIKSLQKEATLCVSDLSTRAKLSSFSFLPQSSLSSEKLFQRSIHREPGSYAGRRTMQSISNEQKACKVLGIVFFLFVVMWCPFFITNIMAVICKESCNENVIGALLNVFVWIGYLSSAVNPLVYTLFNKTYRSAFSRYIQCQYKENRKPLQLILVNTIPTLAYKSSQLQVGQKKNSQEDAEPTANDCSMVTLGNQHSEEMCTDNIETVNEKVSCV
# TLR9-MyD88 inh = blocks human TLR9 binding to MyD88. hit rate 0.21% among 340,000. CHO BLA complementation TLR9-MyD88, CCF4 FRET ratio. inhibition, % at 4.98 µM. Q9NR96+Q99836;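 active means inhibition above the mean over all tested compounds plus 3 SD, cut at about 21% in these data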
# Rtt109 HAT inh = blocks Candida albicans Rtt109/Vps75 acetyltransferase activity; inhibition, % at 34.9 µM; hit rate 0.16% among 330,000; Q5AAJ8; purified Rtt109/Vps75, ThioGlo CoA-SH fluorescence, 4 h;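 active means inhibition of at least 50% in every replicate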
# NOD2-RIPK2 conf = confirmation of human NOD2-RIPK2 interaction inhibitors. shares compounds with NOD2 RIPK2 PPI. CHO cells, NOD2-RIPK2 BLA complementation, CCF4 FRET. inhibition, % at 4.98 µM. hit rate 70% among 1,200;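 active means mean inhibition across replicates above a set limit taken from the earlier primary screen, cut at about 21% in these data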
# BLA counter = counter-screen for NOD2-RIPK2 interaction inhibitors: BLA reporter. shares compounds with NOD2 RIPK2 PPI. CHO BLA reporter, CCF4 FRET ratio, counterscreen. inhibition, % at 4.98 µM. hit rate 57% among 1,200;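 active means mean inhibition above the low-control mean inhibition plus three low-control SD, cut at about 11% in these data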
# A number is an active result; - = inactive; . = no result given.
SMILES,LANA-H2B inh,TLR4 MyD88 comp,NOD2 RIPK2 PPI,HTR2A ag,TLR9-MyD88 inh,Rtt109 HAT inh,NOD2-RIPK2 conf,BLA counter
O=C(O)c1cccc2c1C(=O)c1ccccc1-2,-,.,-,-,-,-,.,.
COC(=O)[C@]12CCCCC=C1N(Cc1ccc(Cl)cc1Cl)C(=O)[C@H](CC(=O)NCCc1ccccc1OC)C2,.,.,-,-,.,.,.,.
COC(=O)Nc1ccc(SCC(=O)c2cccc([N+](=O)[O-])c2)cc1,-,.,22.2,-,-,-,-,-
Cc1c(C(=O)Nc2ccc3nc(N4CCOCC4)sc3c2)oc2ccccc12,-,.,-,-,-,-,.,.
O=c1oc(-c2ccccc2)cc(Cl)c1Cl,-,.,60,-,-,-,57,-
COc1ccc(-c2nc3ccccn3c2NCc2ccc3c(c2)OCO3)cc1,-,-,-,-,-,-,.,.
NNc1nc2ccc(Cl)cc2s1,.,-,-,-,-,-,.,.
CCS(=O)(=O)Nc1ccc(C(=O)OC)cc1,-,-,-,-,-,-,.,.
Cc1cc(C)cc(-n2ccnc2SCC(=O)c2c(N)n(C3CC3)c(=O)[nH]c2=O)c1,-,.,-,-,-,-,.,.
COc1ccccc1CNC(=O)C(C)Sc1ccsc1[N+](=O)[O-] (stereo unspecified),-,-,-,-,-,.,.,.
Cc1ccccc1NC(=O)C1C2CC/C=C\CCC21 (stereo unspecified),-,-,27.1,-,-,-,-,-
O=C(Nc1ccc(N2CCOCC2)cc1)c1ccncc1,-,-,-,-,-,-,.,.
CC(C)c1nnc(NC(=O)CCS(=O)(=O)c2nc(-c3cccs3)cc(C(F)(F)F)n2)s1,-,-,40.9,-,-,-,-,-
CCCN1C(=O)c2ccc(C(=O)Nc3ccccc3C(=O)O)cc2C1=O,-,.,-,-,-,-,.,.
O=c1oc2ccccc2cc1-c1nc(-c2cccs2)cs1,-,-,32.2,-,-,-,42.8,50.9
CN(Cc1ccccc1)c1nc2c(c(=O)[nH]c(=O)n2C)n1Cc1ccccc1,-,-,-,-,-,-,.,.
COCCNC(=O)C1(C)CCN(C(=O)c2ccc(C(F)(F)F)nc2C)C1 (stereo unspecified),.,.,-,-,.,.,.,.
Cn1cccc1/C=N/NC(=O)c1cccs1,-,.,-,-,-,-,.,.
CN1CCN(C(=O)CN(C)S(=O)(=O)c2ccc3ccccc3c2)CC1,-,-,-,-,.,-,.,.
CC(C)(C)NC(=O)C(CCc1ccccc1)n1c(=O)c(-c2cc3ccccc3[nH]2)nc2ccccc21 (stereo unspecified),.,.,44,-,.,.,40,66
O=C(CN(c1cccc(C(F)(F)F)c1)S(=O)(=O)c1ccc(Cl)c([N+](=O)[O-])c1)NCc1ccc(F)cc1,-,-,23.3,-,-,-,28.9,-
CC(C)(C)OC(=O)NCCCCCNC(=O)c1[nH]cnc1C(=O)Nc1cc(Br)ccc1F,.,.,-,-,-,.,.,.
O=C1C=CC(O)(c2cc(=O)c3c(O)cc(O)cc3o2)C=C1,-,-,30,-,-,-,-,18
COC(=O)c1ccc(C)c(NC(=O)CCCN2C(=O)CN(C)C2=O)c1,-,.,-,-,-,-,.,.
COc1ccc(C2=CC(=O)N(Nc3ccccc3)C2=O)cc1,-,-,42,-,.,.,55,-
SMILES,LANA-H2B inh,TLR4 MyD88 comp,NOD2 RIPK2 PPI,HTR2A ag,TLR9-MyD88 inh,Rtt109 HAT inh,NOD2-RIPK2 conf,BLA counter
CC(C)(C)n1nnnc1C(c1ccccc1)N1CCN(c2ncccn2)CC1 (stereo unspecified),.,.,-,-,.,.,.,.
Cc1ccc(S(=O)(=O)SC/C=C/CSS(=O)(=O)c2ccc(C)cc2)cc1,.,.,-,-,-,-,.,.
Cc1cccc(NC(=O)c2cc(-c3cccnc3)nc3c(C)cccc23)n1,-,.,-,-,-,-,.,.
O=C(NCc1ccccc1)C(c1ccccc1)n1c(=O)c(-c2cc3ccccc3[nH]2)nc2ccccc21 (stereo unspecified),.,.,48,-,.,.,44,65
CCN(C[C@H]1N[C@@](Cc2ccccc2)(C(=O)OC)[C@H]2C(=O)N(C)C(=O)[C@@H]12)C(=O)c1ccccc1,.,.,-,-,-,-,.,.
O=C1Cc2ccccc2C(=O)N1Nc1ccccc1,.,.,-,-,-,-,.,.
COC(=O)c1cccc(-n2sc3ccccc3c2=O)c1,-,.,40,-,-,130,36,13
Cc1noc(C)c1NC(=O)Nc1cccc2c1O[C@H](CN(C)S(=O)(=O)c1cn(C)cn1)[C@@H](C)CN([C@H](C)CO)C2=O,.,.,-,-,-,-,.,.
Cc1cccc(C)c1NC(=O)C(CCc1ccccc1)n1c(=O)c(-c2cc3ccccc3[nH]2)nc2ccccc21 (stereo unspecified),.,.,45,-,.,.,41,67
O=C1Nc2cc(C(=O)NCCN3CCCCCC3)ccc2S/C1=C/c1ccccc1F,.,.,22,-,-,.,49,51
CC(C)(C)c1cc(C(=O)CCN2CCOCC2)cc(C(C)(C)C)c1O,-,.,48,-,-,-,-,-
Cc1ccc(C(c2nc3ccccc3[nH]2)n2c(-c3ccccc3)nc3ccccc32)cc1 (stereo unspecified),.,.,-,-,.,.,.,.
O=C1C=CC2C3C(=O)N(c4ccccc4)C(=O)C3C1N2Cc1ccccc1 (stereo unspecified),.,.,68,-,-,-,75,-
CC(=O)Nc1ccc(N2C(=O)c3cccc4c(O)ccc(c34)C2=O)cc1,-,.,27,-,-,-,25,28
O=C(CCc1ccccc1)Nc1ccccc1,-,-,35.5,-,-,-,-,-
CCc1nc2ccc(C(=O)N(C)C(C)C)cn2c1N(CCC(C)C)CCN(C)C,.,.,-,-,.,.,.,.
COCCCNc1c2c3c(cccc3[nH]c1=O)C(=O)c1ccccc1-2,123.5,-,32.3,-,-,-,37.4,41.1
CC1(C(=O)NS(=O)(=O)c2cccc(F)c2)CCN1C(=O)c1cccc(F)c1 (stereo unspecified),.,.,-,-,.,.,.,.
CN(C)Cc1c(O)ccc2cc(-c3nc4ccccc4n3C)c(=O)oc12,-,.,31,-,-,-,33,58
Cc1ccc(S(=O)(=O)SCCCSS(=O)(=O)c2ccc(C)cc2)cc1,.,.,36.1,-,-,-,42.5,-
CC(OC(=O)c1ccc(S(C)(=O)=O)c([N+](=O)[O-])c1)C(=O)NC1C2CC3CC(C2)CC1C3 (stereo unspecified),.,.,25,-,.,.,65,-
CC1(C(=O)Nc2ccc(F)cc2F)CCN1C(=O)CCC1CCCC1 (stereo unspecified),.,.,-,-,.,.,.,.
Cc1ccc(NS(=O)(=O)c2cc(C(=O)N(C)C)ccc2C)cc1C,.,-,-,-,-,-,.,.
CC(C)(C)c1ccc(Nc2n[nH]c3ccccc23)cc1,.,.,-,-,.,.,.,.
O=C(O)c1ccccc1SC1CC(=O)N(c2cccc3ccccc23)C1=O (stereo unspecified),.,.,-,-,-,-,.,.
CCOC(=O)CC(S(=O)(=O)c1ccccc1)S(=O)(=O)c1ccccc1,.,.,52,-,-,.,-,-
O=C(CNC(=O)N1CC(=O)Nc2ccccc21)NCCCc1ccccc1,.,.,-,-,-,.,.,.
CCCCC[C@@H](C)N1C[C@@H](COCc2ccccc2)Oc2cc(N3CC[C@@H](N(C)C)C3)ccc2S1(=O)=O,.,.,-,-,.,.,.,.

# Source: PubChem BioAssay (several laboratories)
